Bioassay records as filed in PubChem.
SMN2 splice up – SMN2 splice variant enhancement. HEK293 SMN2-luciferase splicing reporter, luminescence, 30-36 h. Potency, µM (highest dose often 46.1 µM), actives largely listed as activators. hit rate 2.8% among 210,000. AID 1458; note: nearly all actives have a fitted effect of over 55% in size
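HEK293 cells carry an SMN2 minigene-luciferase reporter in which exon 7 inclusion puts luciferase in frame. Cells were seeded at 2000 cells/well, attached for 10-12 hours, then exposed to compounds for 30-36 hours at 37C before ONE-Glo luminescence.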
ELG1 repair inh – inhibitors of ELG1-dependent DNA repair in HEK293T cells; HEK293T ELG1-luciferase reporter, luminescence, 16 h; DNA damage induced by 5-fluorouridine; hit rate 2.3% among 330,000; Potency, µM (titrated, usually from 46.1 µM), actives largely listed as inhibitors; note: nearly all actives have a fitted effect of over 55% in size
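5-Fluorouridine DNA damage + compound/DMSO, 2,000 cells/well, 16 h, 37 °C/5% CO2. ONE-Glo, 30 min RT, luminescence. Readout = decrease in reporter signal.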
ELG1 genotox – inducers of genotoxicity in HEK293T ELG1-luciferase cells. hit rate 1.3% among 330,000. Potency, µM (series often up to 46 µM), actives largely listed as activators. HEK293T ELG1-luciferase reporter, luminescence, 16 h; note: nearly all actives have a fitted effect of over 60% in size
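HEK293T cells expressing luciferase-tagged ELG1 were exposed to compound or DMSO vehicle for 16 hr at 37 °C and 5% CO2. Luciferase activity was then measured with ONE-Glo after 30 min at room temperature.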
FLuc modulator – counter-screen for miR-21 project: firefly luciferase inhibitors or activators; Potency, µM (titrated, usually from 57.5 µM), actives largely listed as inhibitors; P08659; purified FLuc, Km substrates, luminescence inhibition; hit rate 6.9% among 360,000; note: nearly all actives have a fitted effect of over 55% in size
Target sequence (P08659 whole entry, looked up): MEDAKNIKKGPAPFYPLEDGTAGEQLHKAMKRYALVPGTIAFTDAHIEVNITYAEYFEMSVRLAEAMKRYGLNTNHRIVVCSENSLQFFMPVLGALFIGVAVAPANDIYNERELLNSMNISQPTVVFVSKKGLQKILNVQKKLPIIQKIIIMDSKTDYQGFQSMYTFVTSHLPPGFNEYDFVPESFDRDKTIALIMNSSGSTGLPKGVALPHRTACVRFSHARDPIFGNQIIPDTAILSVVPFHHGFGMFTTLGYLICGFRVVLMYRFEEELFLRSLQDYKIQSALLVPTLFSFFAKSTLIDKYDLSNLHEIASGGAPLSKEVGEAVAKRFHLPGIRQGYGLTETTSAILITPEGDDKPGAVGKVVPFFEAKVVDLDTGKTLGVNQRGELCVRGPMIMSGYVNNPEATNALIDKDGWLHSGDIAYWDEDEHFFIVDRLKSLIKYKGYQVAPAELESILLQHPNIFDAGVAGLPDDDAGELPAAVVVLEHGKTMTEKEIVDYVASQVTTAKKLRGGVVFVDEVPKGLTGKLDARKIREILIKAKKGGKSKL
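Purified P. pyralis luciferase, 10 nM final, with Km-level 10 uM D-luciferin and 10 uM ATP in 50 mM Tris acetate pH 7.5, 10 mM Mg acetate, 0.01% Tween-20, 0.05% BSA; 6-point qHTS titration about 60 µM downward; luminescence read.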
NPC1 promoter act – activates the NPC1 promoter; Huh7 NPC1 promoter luciferase reporter, 24 h; Potency, µM (highest dose often 9.22 µM), most hits filed as activators; hit rate 2.4% among 320,000; note: nearly all actives have a fitted effect of over 60% in size
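Stable NPC1-promoter luciferase Huh7 line; cpd (DMSO) 24 h, 37 °C, 5% CO2; Amplite luciferase reagent 10 min RT; luminescence readout. qHTS format.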
Rab9 prom act – activators of Rab9 promoter; Huh7 Rab9 promoter-luciferase reporter, luminescence, 24 h; Potency, µM (highest dose often 9.22 µM), usual class: activators; hit rate 2.8% among 320,000; note: nearly all actives have a fitted effect of over 60% in size
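Stable Rab9-luc Huh7, 1500 cells/well, 2 h settle; cmpd in DMSO, 24 h, 37 °C/5% CO2; luciferase reagent 10 min RT; luminescence.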
Each line names hits and unclear results; the compound was inactive in the other large screens. Only some compounds are listed: those with a hit (about 9.4% of all), similar ones and a draw of the others. Calls come from the whole dose curve; as a rule, active = well fitted curve in the direction sought with a large enough effect; inconclusive = small, poorly fitted or top-dose-only effect, or another doubt; inactive = no such curve, though single readings can be large; an effect the other way counts as inactive or inconclusive.

Cc1ccc(SCC(=O)NCCN2C(=O)CSC2=O)cc1C	none
Cc1ccc2c(=O)cc(C(=O)NCc3ccccc3)oc2c1	none (no result: ELG1 repair inh, ELG1 genotox, NPC1 promoter act, Rab9 prom act)
COc1ccc(C(=O)Nn2c(SCc3ccc([N+](=O)[O-])cc3)nc3ccccc3c2=O)cc1	ELG1 repair inh inconclusive, ELG1 genotox inconclusive, FLuc modulator 12µM, NPC1 promoter act 2.5µM, Rab9 prom act 4µM
CCCCN1C(=O)C(=O)N(c2ccccc2)C1=S	SMN2 splice up 11µM, ELG1 repair inh inconclusive, ELG1 genotox inconclusive, FLuc modulator 12µM, NPC1 promoter act 3.2µM, Rab9 prom act 3.5µM
O=C1/C(=C\c2cccs2)N=C(c2cccs2)N1Nc1ccccc1	ELG1 repair inh inconclusive, FLuc modulator 21µM
Nc1c(-c2ccccc2)cnn1-c1cccc([N+](=O)[O-])c1	ELG1 repair inh inconclusive, ELG1 genotox inconclusive, FLuc modulator 15.1µM, NPC1 promoter act inconclusive, Rab9 prom act inconclusive
Cc1cccc(OCc2nnc(SCC(=O)O)n2-c2ccccc2)c1	none (no result: SMN2 splice up)
CCOC(=O)c1[nH]c2ccc(OC)cc2c1NC(=S)N1CCN(c2ccccc2OC)CC1	ELG1 repair inh 7.31µM
Cc1ccc(N(Cc2ccccc2)C(=O)c2cc(S(=O)(=O)N3CCOCC3)ccc2F)cc1	FLuc modulator 19µM (no result: SMN2 splice up)
COc1cccc(CNC(=O)Cn2c(=O)n3nc(-c4cccc(C)c4)nc3c3ccccc32)c1	none (no result: SMN2 splice up, ELG1 repair inh, ELG1 genotox, NPC1 promoter act, Rab9 prom act)
CCOC(=O)C1=CN(Cc2cccc(F)c2)S(=O)(=O)N(CC)C1c1ccc(F)c(Cl)c1 (centres undefined)	none (no result: SMN2 splice up, FLuc modulator, NPC1 promoter act, Rab9 prom act)
Cc1c([N+](=O)[O-])cc(S(=O)(=O)Nc2ccc(-c3ccc(N4CCCC4)nn3)cc2)cc1[N+](=O)[O-]	ELG1 repair inh inconclusive, FLuc modulator 19µM (no result: SMN2 splice up)
CCS(=O)(=O)N1CCc2cc(C(=O)N3CCN(c4ccccc4)CC3)ccc21	none (no result: SMN2 splice up, ELG1 repair inh, ELG1 genotox, NPC1 promoter act, Rab9 prom act)
Cc1cc(C(=O)N/N=C/c2ccc(O)c(O)c2O)c(C)n1-c1ccccc1	ELG1 repair inh inconclusive, FLuc modulator 11µM
CCCCN1CC2=C(C1=O)C(c1ccc(O)cc1)NC(=O)N2C (centres undefined)	ELG1 repair inh inconclusive
CC(C)(C)C(=O)Nc1ccc(C(=O)Nc2cc(NC(=O)c3ccc(NC(=O)C(C)(C)C)cc3)cc(C(=O)O)c2)cc1	ELG1 repair inh inconclusive, FLuc modulator 4.3µM (no result: SMN2 splice up)
O=C(CCCn1c(=O)c2cccn2c2ccccc21)Nc1cccc(Cl)c1	FLuc modulator 12µM (no result: SMN2 splice up, ELG1 repair inh, ELG1 genotox, NPC1 promoter act, Rab9 prom act)
O=C(CCC1N=C2c3ccccc3N=C(SCc3ccc(Cl)cc3)N2C1=O)N1CCN(c2ccccc2)CC1 (centres undefined)	none (no result: ELG1 repair inh, ELG1 genotox, NPC1 promoter act, Rab9 prom act)
NC(=O)c1c(NC(=O)c2noc3c2CCCC3)sc2c1CCCC2	SMN2 splice up 14.1µM, FLuc modulator inconclusive (no result: ELG1 repair inh, ELG1 genotox, NPC1 promoter act, Rab9 prom act)
COc1ccc(-c2cc3nc4c(c(N5CCC6(CC5)OCCO6)n3n2)CCC4)cc1	ELG1 repair inh inconclusive (no result: SMN2 splice up)
O=C(N/C(=C\c1cn(-c2ccccc2)nc1-c1ccccc1)C(=O)N1CCOCC1)c1ccccc1	none
Cc1cc(C)c(CN2CCC(n3nccc3NC(=O)c3ccccc3Cl)CC2)cc1C	none (no result: SMN2 splice up)
COc1ccccc1N1CCN(c2ncc(C(=O)N3CCN(c4cccc(Cl)c4)CC3)c3ccccc23)CC1	ELG1 repair inh 5.2µM
Cc1cc2nc(-c3ccc(SCC(=O)N4CCc5ccccc54)nc3)[nH]c2cc1C	SMN2 splice up 2.51µM, ELG1 repair inh inconclusive, ELG1 genotox inconclusive, FLuc modulator 0.135µM, NPC1 promoter act 1.12µM, Rab9 prom act 0.501µM
Cc1ccc(COC(=O)c2cc(S(=O)(=O)N3CCOCC3)ccc2C)cc1	ELG1 repair inh 23µM (no result: SMN2 splice up, FLuc modulator)
O=C1/C(=C/c2cccs2)N=C(c2cccs2)N1Nc1ccccc1	ELG1 repair inh inconclusive, FLuc modulator 24µM
CC(C)N1CCc2c(sc(NC(=O)c3ccc4ccccc4c3)c2C(N)=O)C1	FLuc modulator 6.01µM (no result: SMN2 splice up)
Nc1nc(-c2cccnc2)nc2sc3c(c12)CCCC3	SMN2 splice up 11µM, ELG1 repair inh inconclusive, ELG1 genotox 7.3µM, FLuc modulator 1.1µM, NPC1 promoter act 2µM, Rab9 prom act 3.2µM
N#Cc1ccc2c(c1)C[C@]1(CCCCN3C(=O)c4ccccc4C3=O)Oc3cc(-c4ccccc4)oc(=O)c3[C@H]2O1	none (no result: SMN2 splice up, ELG1 repair inh, ELG1 genotox)
Fc1cccc(Cl)c1Cn1c(-c2cccs2)nc2ccccc21	none (no result: ELG1 repair inh, ELG1 genotox, NPC1 promoter act, Rab9 prom act)
